# Test results published in PubChem BioAssay AID489036 (National Center for Advancing Translational Sciences (NCATS), 2010).
# Results filed as inconclusive are left out. Calls of active or inactive are those of the source. The call rests on the fitted dose curve; in most records, active means well fitted inhibition curve with a large enough effect; inconclusive means small, poorly fitted or top-dose-only effect, or effect the other way; inactive means flat fitted curve, though single readings scatter.
# Test: VP16 selectivity assay for inhibitors of ROR gamma transcriptional activity
# Source text: NIH Molecular Libraries Probe Production Network [MLPCN] NIH Chemical Genomics Center [NCGC] MLPCN Grant: R03 DA026211-01 Assay Provider: Dan Littman, New York University Assay Overview: The retinoic acid-related orphan receptor (ROR) gamma is a transcription factor that has a central role in the differentiation of Th17 cells, a subset of T helper cells that secrete the inflammatory cytokines IL-17, IL-17F, and IL-22. Th17 cells have been implicated in graft versus host disease, autoimmune disease and asthma. ROR gamma is induced in naive T helper cells in the presence of TGF-beta combined with IL-6, IL-21, or IL-23, and thereafter directs the expression of the Th17 lineage cytokines. […] Small molecule inhibitors that inhibit components common to the RORgt and VP16 assays, such as the Gal4 DNA binding domain or the UAS luciferase reporter, will be active in both assays and thus scored as nonspecific.
# Assay Protocol Summary: For screening, 600 cells in 4 uL/well were dispensed into white solid 1536-well plates (Grenier) using a solenoid-based dispenser. […] After addition of 1.5 uL Photinus luciferase detection reagent, the plates were incubated 10 min at ambient temperature and then read by an ViewLux (Perkin Elmer) to detect luminescence.
row,Compound,outcome
1,CO[C@H]1[C@@H](O)CC(OC2[C@@H](O)CC(OC3[C@@H](O)C[C@H](OC4CC[C@@]5(C)C(CCC6C5CC(O)[C@]5(C)[C@H](C7=CC(=O)OC7)CCC65O)C4)O[C@@H]3C)O[C@@H]2C)O[C@@H]1C (some centres not stated),inactive
2,CC1OC(O[C@@H]2C(O)CC(O[C@@H]3C(O)C[C@@H](OC4CC[C@@]5(C)C6CC[C@]7(C)C(C8=CC(=O)OC8)C(O)C[C@@]7(O)[C@H]6CC[C@@H]5C4)OC3C)OC2C)CC(O)C1O (some centres not stated),inactive
